In the library only some 2.9% were active in any assay of this set; here they are far more common.
Pol iota inh: DNA polymerase iota (human) inhibition; 1% of 390,000 active; Potency, µM (series often up to 115 µM), actives largely listed as inhibitors; Pol iota fluorescent replication assay, 10 min; Q9UNA4
Target sequence (Q9UNA4 whole entry, looked up): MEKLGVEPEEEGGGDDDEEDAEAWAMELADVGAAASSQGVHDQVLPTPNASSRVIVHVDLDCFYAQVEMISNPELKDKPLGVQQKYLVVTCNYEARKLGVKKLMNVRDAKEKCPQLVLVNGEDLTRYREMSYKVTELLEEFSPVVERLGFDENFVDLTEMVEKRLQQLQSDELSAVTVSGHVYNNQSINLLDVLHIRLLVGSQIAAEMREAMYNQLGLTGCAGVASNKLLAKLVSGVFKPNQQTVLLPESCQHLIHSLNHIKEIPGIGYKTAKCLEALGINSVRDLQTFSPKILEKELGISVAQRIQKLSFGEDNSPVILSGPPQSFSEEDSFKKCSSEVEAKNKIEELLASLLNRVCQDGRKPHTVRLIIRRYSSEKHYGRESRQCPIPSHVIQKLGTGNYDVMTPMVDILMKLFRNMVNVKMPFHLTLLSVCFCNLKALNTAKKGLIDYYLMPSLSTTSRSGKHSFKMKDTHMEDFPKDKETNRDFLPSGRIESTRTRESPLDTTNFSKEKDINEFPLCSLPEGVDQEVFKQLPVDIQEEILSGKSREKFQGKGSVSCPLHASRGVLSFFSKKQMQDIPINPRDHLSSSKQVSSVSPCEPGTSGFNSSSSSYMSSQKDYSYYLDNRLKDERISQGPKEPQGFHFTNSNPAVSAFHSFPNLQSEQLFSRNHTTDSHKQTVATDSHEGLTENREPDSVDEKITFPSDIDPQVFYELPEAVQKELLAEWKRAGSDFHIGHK
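Fluorescent replication assay read twice, at 0 min and 10 min after adding 50 nM (final) substrate. Enzyme (10 nM) and compounds were first incubated 15 min at room temperature; enzyme-free buffer wells were negative controls.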
Pol kappa inh: inhibitors of human DNA polymerase kappa; Q9UBT6; purified Pol kappa, fluorescent DNA synthesis assay, 10 min; Potency, µM (top dose mostly 107 µM), usual class: inhibitors; 0.53% of 400,000 active
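Kinetic fluorescence screen: compound preincubated 15 min RT with 10 nM enzyme; 50 nM substrate (final) initiates; reads at 0/10 min.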
PI5P4Ka inh: blocks human PI5P4K alpha kinase activity | P48426 | AID 652105 | 1.2% of 330,000 active | PI5P4Kalpha enzyme, ADP-Glo luminescence, 60 min; hits give low values | max response, %; active = max response of -50% or lower; inconclusive = between -30% and -50%; inactive = -30% or higher; also: value at the top dose of about 77 µM
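Human PI5P4Kalpha with substrate in 0.038 M HEPES pH 7.4, 0.28 mM EGTA, 0.1% CHAPS, 5% DMSO; reaction started with 5 microM ATP (final), 60 min at room temperature. ADP formed read by ADP-Glo luminescence.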
ALOX12 inh: ALOX12 (human) lipoxygenase inhibition | P18054 | purified 12hLO, xylenol orange hydroperoxide absorbance | Potency, µM (series often up to 108 µM), usual class: inhibitors | 1.1% of 580,000 active | AID 1671190
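Hydroperoxide product was detected by ferrous iron/xylenol orange as the 573 to 405 nm absorbance ratio. Arachidonic acid at 40 uM (final) was turned over for 30 min at room temperature by 150 nM human 12hLO, pH 7.0 Hepes buffer, after 15 min compound preincubation.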
POLB inh: DNA polymerase beta (human) inhibition; P06746; Pol beta primer extension/strand displacement, fluorescence kinetic; Potency, µM (titrated, usually from 114 µM), usual class: inhibitors; 1.3% of 340,000 active; AID 485314
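Kinetic readout of DNA synthesis with strand displacement by Pol beta. Compound and 10 nM enzyme sit 15 min at room temperature; 50 nM substrate starts the reaction, read immediately and at 10 min.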
POLH inh: inhibitors of human DNA polymerase eta; recombinant Pol eta, fluorescent DNA replication assay; Potency, µM (titrated, usually from 114 µM), hits mostly inhibitors; 1.2% of 390,000 active; AID 588591
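Pol eta at 10 nM preincubated with compounds 15 min at room temperature; reaction started with fluorescent substrate (50 nM final) and read kinetically at 0 and 10 min.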
Hits are given with their value; n = inactive; u = inconclusive; x = not tested or not shown. Unless noted, calls follow the shape of the dose curve; as a rule, active = well fitted inhibition curve with a large enough effect; inconclusive = small, poorly fitted or top-dose-only effect, or another doubt; inactive = no such curve, though single readings can be large or run the other way.

SMILES	Pol iota inh	Pol kappa inh	PI5P4Ka inh	ALOX12 inh	POLB inh	POLH inh
CCc1cc2c(=O)c(-c3nc4ccccc4n3C)coc2c(CN2CCCCC2C)c1O (configuration not stated)	32µM	n	n	n	28µM	u
C/C(=N/NC(N)=S)c1cc2ccc(O)cc2oc1=O	u	n	u	u	n	n
Cc1ccc(C(=O)NCCn2c(N)c(C#N)c3nc4ccccc4nc32)cc1	n	n	n	n	u	n
COc1ccc(Nc2ncnc3c2cnn3-c2ccccc2Cl)cc1	x	x	x	n	x	x
CC(=O)Nc1ccc(NC(=S)NC(=O)c2ccc(Cl)cc2)cc1	x	x	x	5.6µM	x	x
Cc1cccc(C(=O)NCc2ccco2)c1	u	n	n	n	56µM	u
O=C(NC1CCOC2(CCOCC2)C1)c1cn(CCN2CCNCC2)nn1 (configuration not stated)	x	x	x	22µM	x	x
COc1ccccc1NS(=O)(=O)c1cc(N)ccc1N1CCOCC1	n	n	n	u	x	n
COc1ccc([N+](=O)[O-])cc1C(=O)Nc1ccc(Cc2ccncc2)cc1	n	n	n	n	11µM	n
COc1cccc(C(=O)NC(=S)Nc2ccc(Cl)cc2C(=O)O)c1	n	n	-63	u	n	n
CCCCN(CC)C(=O)c1ccc(-c2ccccc2)cc1	n	n	n	n	n	n
S=c1nccc(-c2ccc(Cl)cc2)[nH]1	n	n	n	13µM	n	n
Cc1cccc(NC(=O)C2=C(c3ccccc3)S(=O)(=O)CCO2)n1	x	x	x	n	x	x
CCCCn1c(=O)n(CC(C#N)CCC#N)c(=O)c2c1nc(CO)n2CCC (configuration not stated)	x	x	x	n	x	x
COc1cccc2c1C(=O)c1c(O)c3c(c(O)c1C2=O)C[C@](O)(C(=O)CO)C[C@@H]3O[C@H]1C[C@H](N)[C@@H](O)[C@H](C)O1	x	n	x	x	x	x
Cc1[nH]c(C)c(S(=O)(=O)NCCC(=O)NCc2ccccc2Cl)c1C(=O)N1CCCCC1	x	x	x	n	x	x
C/C(=N\NC(=O)c1cc2c(s1)CCC(C)C2)c1ccncc1 (configuration not stated)	n	n	n	1.78µM	n	n
Cc1ccccc1Nc1nc(-c2sc(NC(=O)c3ccco3)nc2C)cs1	n	n	n	7.9µM	u	n
FC(F)(F)c1ccccc1Cc1c(-c2ccco2)nc2ccc(Br)cn12	x	x	n	35.5µM	x	x
Cc1c(NC(=O)c2cc3cc(Br)ccc3[nH]2)c(=O)n(-c2ccccc2)n1C	x	x	x	50µM	x	x
COc1cc(C)ccc1OCCOCCOc1cc(C)c(C)cc1Br	100µM	n	n	u	n	n
Cc1cc(SCC(=O)c2cccc([N+](=O)[O-])c2)nc(=O)[nH]1	u	79µM	-58	x	n	20µM
CCOC(=O)CSc1ccc2nnc(-c3cccnc3)n2n1	n	n	n	31.6µM	u	n
O=C(NCc1ccccc1)C(c1ccccc1F)n1c(=O)c(-c2ccccc2)nc2ccccc21 (configuration not stated)	x	x	n	n	x	x
C=CCN1c2ccccc2[C@]23C[C@@H](C(=O)OC)N(C(=O)c4ccc(Br)cc4)C2=NC(C(=O)OC)=C(C(=O)OC)[C@H]13	n	n	n	n	n	n
SMILES	Pol iota inh	Pol kappa inh	PI5P4Ka inh	ALOX12 inh	POLB inh	POLH inh
CC1=NN(c2ccccc2)C(=O)C1=Cc1ccccc1	x	x	n	u	x	n
COc1cc(NS(=O)(=O)c2cccc(Cl)c2)cc2sc(NC(=O)c3ccccc3)nc12	x	x	x	n	x	x
S=c1[nH]nc(-c2ccccc2Cl)n1/N=C/C=C/c1ccco1	u	79µM	-60	u	20µM	50µM
CC(=O)c1c(C)n[nH]c1C	x	x	x	n	x	x
CCN(Cc1ccccc1)C(=O)CCC1CCN(S(=O)(=O)c2ccccc2)CC1	x	x	x	n	x	x
CCCCc1ccc(CC(=O)NCc2coc(-c3cccs3)n2)cc1	x	x	x	n	x	x
CC(C)C(=O)/C=C(\N)C(Cl)(Cl)Cl	x	x	x	n	x	x
COc1ccccc1-n1c(SCc2cc(=O)oc3cc(O)ccc23)nc2ccccc2c1=O	u	n	u	u	u	32µM
O=C(CC1NC(=O)c2ccccc2NC1=O)NC1CCCC1 (configuration not stated)	x	x	x	n	x	x
CC(C)CCn1c(SCC(=O)c2ccccc2)nc2c1c(=O)n(C)c(=O)n2C	x	x	x	18µM	x	x
O=C(NC1CCCCC1)C(c1cccc2ccccc12)n1c(=O)c(-c2ccco2)nc2ccccc21 (configuration not stated)	x	x	-82.2	17.8µM	x	x
CC(C)(C)c1ccccc1OCCCCCNCCO	70.8µM	n	x	u	n	n
O=C(Nc1ccccc1C(=O)NC1CC1)c1ccc([N+](=O)[O-])o1	50µM	n	u	n	x	32µM
COc1ccc(-c2nn(-c3ccc(F)cc3)c(OC(C)=O)c2-c2ccc(NC(C)=O)cc2)cc1OC	x	x	x	11µM	x	x
Cc1nnc(N2C(=O)C(O)=C(C(=O)c3ccco3)C2c2ccc(F)cc2)s1 (configuration not stated)	n	n	n	u	n	n
CCOc1ccc(NC(=S)NCCCc2ccccc2)cc1	n	n	n	u	n	n
Cn1c(=O)[nH]c(=O)c2c1nc(SCC(=O)O)n2CCc1ccccc1	n	n	-57	u	n	n
CCOc1ccc(S(=O)(=O)Nc2cccc(C(=O)NC3CCN(C(C)C)CC3)c2)cc1	x	x	x	n	x	x
Cc1c(N(Cc2ccc(F)cc2)Cc2ccc(F)cc2)c(=O)n(-c2ccccc2)n1C	x	x	x	n	x	x
Cn1c(Sc2ccc(C(=O)O)cc2[N+](=O)[O-])nnc1-c1ccccc1	n	n	-77	n	n	n
N#Cc1c(N)sc(=S)c2c1CCCCC2	u	28µM	-91	u	13µM	13µM
Cc1cc(NC(=O)CSc2n[nH]c(N)n2)no1	n	n	n	n	n	n
NC(=S)N/N=C/c1coc2ccc(O)cc2c1=O	n	n	-72.0	n	n	n
CC(C)NC(=O)c1csc(C(O)c2cccc(N(C)C)c2)n1 (configuration not stated)	x	x	x	n	x	x
N#C/C(=C/C=C/c1ccccc1)C(=O)NC1CC1	x	x	x	n	x	x
SMILES	Pol iota inh	Pol kappa inh	PI5P4Ka inh	ALOX12 inh	POLB inh	POLH inh
Cc1cc(C)nc(NNS(=O)(=O)c2ccc(Cl)cc2)n1	n	n	n	u	x	n
Cn1c(N2CCCCC2)nc2c1c(=O)n(Cc1cccc(Cl)c1)c(=O)n2C	x	x	x	n	x	x
O=C(N/N=C/c1cccc(Cl)c1Cl)Nc1ccccc1	n	n	x	n	n	n
CCOc1ccc(CCNC(=O)c2cn(C)c3ccc(S(=O)(=O)N4CCOCC4)cc3c2=O)cc1OCC	n	n	n	n	n	n
COc1ccccc1C(C)NC(=O)c1n[nH]c(=O)c2ccccc12 (configuration not stated)	x	x	x	n	x	x
CCNc1ccc(S(=O)(=O)N(C)C)cc1[N+](=O)[O-]	n	n	n	44.7µM	n	n
